Activity calls are given as the source filed them.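 Rule for the calls: active = viability at 10 µM of 29.74% or lower, 3 SD below the compound median; inactive = the rest.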
Assay: viability of HCT116 lacking mutant beta-catenin – cell-based, DP diverse set, validation, pilot screen (AID 1004)
Conditions: HCT116 (mutant beta-catenin deleted) viability, CellTiter-Glo, 60 h; at 10 µM; active compounds read low
With `Cn1cnc2c(NCc3ccccc3)nc(NCCO)nc21` the viability was 103% (inactive). With `COc1c(C)c2c(c(O)c1C/C=C(\C)CCC(=O)O)C(=O)OC2` the viability was 49.1% (inactive). In the case of `CO/N=C(\C(=O)N[C@@H]1C(=O)N2C(C(=O)O)=C(COC(C)=O)CS[C@H]12)c1csc(N)n1`, the viability was 96.4% (inactive). For `Clc1ccc2ncnc(NCc3ccc4c(c3)OCO4)c2c1`, the viability was 95.8% (inactive). For `O=C1OC2(c3ccc(O)cc3Oc3cc(O)ccc32)c2ccccc21`, the viability was 96.5% (inactive). With `Cc1ccc(Cl)c(Nc2ccccc2C(=O)O)c1Cl` the viability was 98.9% (inactive). In the case of `CC[n+]1c(-c2ccccc2)c2cc(N)ccc2c2ccc(N)cc21`, the viability was 51.3% (inactive). With `C[C@@H]1C(=O)O[C@@H]2CC34C5CC(C(C)(C)C)[C@]36C(O)C(=O)O[C@@H]6O[C@@]4(C(=O)O5)[C@@]12O` (some centres undefined) the viability was 72.1% (inactive). For `Nc1c(N=Nc2ccc(-c3ccc(N=Nc4cc(S(=O)(=O)O)c5ccccc5c4N)cc3)cc2)cc(S(=O)(=O)O)c2ccccc12`, the viability was 83% (inactive). In the case of `COc1ccc2c3c1O[C@H]1C[C@@H](O)C=C[C@@]31CCN(C)C2`, the viability was 94% (inactive). In the case of `CN1CCN(C2Cc3ccccc3Sc3ccc(S)cc32)CC1` (centres undefined), the viability was 79.5% (inactive). For `CO[C@@H]1[C@@H](OC(N)=O)[C@@H](O)[C@H](Oc2ccc3c(O)c(NC(=O)c4ccc(O)c(CC=C(C)C)c4)c(=O)oc3c2C)OC1(C)C`, the viability was 99.5% (inactive). For `Cc1c(C)c2c(c(C)c1O)CCC(C)(COc1ccc(CC3SC(=O)NC3=O)cc1)O2` (centres undefined), the viability was 92% (inactive). In the case of `O=C1CCC(N2C(=O)c3ccccc3C2=O)C(=O)N1` (centres undefined), the viability was 96.1% (inactive). In the case of `CCC[C@@H]1C[C@@H](C(=O)NC(C(C)Cl)[C@H]2O[C@H](SC)[C@H](O)[C@@H](O)[C@H]2O)N(C)C1` (some centres undefined), the viability was 95.6% (inactive). For `C/C=C1/C2C=C(C)CC1(N)c1ccc(=O)[nH]c1C2` (centres undefined), the viability was 106% (inactive). With `COc1cc(CNC(=O)CCCC/C=C/C(C)C)ccc1O` the viability was 95.2% (inactive). For `COc1ccc2c(c1)c(CC(=O)O)c(C)n2C(=O)c1ccc(Cl)cc1`, the viability was 101% (inactive). In the case of `CCn1cc(C(=O)O)c(=O)c2ccc(C)nc21`, the viability was 94.8% (inactive).

Reference: PubChem BioAssay AID1004 (SRMLSC, 2008)
